Our source for the growth inhibition values is PubChem BioAssay (NCI).

Structures are written as SMILES. The panel holds about 79,000 compounds, 15% with a hit somewhere; the sample as a whole holds those more often. A number with no mark means an inactive call. Active and inactive are the calls of the source. Cut-off read from the data, not from the text of the source: active = growth inhibition above about 70%; inactive = the rest.

A short description of assay [1]: NCI Yeast Anticancer Drug Screen. Data for the rad50 strain (AID 155).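 Note: 0% = growth of vehicle-only cultures of the same strain.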 The conditions noted are these: S. cerevisiae rad50 strain growth inhibition, hits give high values. The procedure, abridged: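 Yeast carrying a defined DNA repair defect were exposed to test compounds, and growth was compared with vehicle-treated controls to give percent inhibition.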
Assay [2] can be described thus: NCI Yeast Anticancer Drug Screen. Data for the mec2-1 strain (AID 157). The conditions noted are these: S. cerevisiae mec2-1 strain, hits give high values. The method in brief:
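Yeast mec2-1 mutant treated with compound. Readout: growth inhibition vs vehicle controls.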

Assay [3] can be described thus: NCI Yeast Anticancer Drug Screen. Data for the sgs1 mgt1 strain (AID 161).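 Note: 0% = growth of cultures given vehicle only.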 The conditions noted are these: S. cerevisiae sgs1 mgt1 strain, hits give high values. The method in brief: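 Mutant yeast exposed to compound; growth scored against vehicle-only wells.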
Assay [4] in a line: NCI Yeast Anticancer Drug Screen. Data for the cln2 rad14 strain (AID 165).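 Note: 0% = growth equal to vehicle treated cultures.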 To be noted: S. cerevisiae cln2 rad14 strain, hits give high values. The method in brief:
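cln2 rad14 yeast strain; compound exposure; growth inhibition read vs vehicle controls.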

Assay [5] in a line: NCI Yeast Anticancer Drug Screen. Data for the bub3 strain (AID 167). The conditions noted are these: S. cerevisiae bub3 mutant strain, hits give high values. The method in brief: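 Compounds were applied to a genetically altered yeast strain carrying a cell-cycle control defect. Growth inhibition was scored against vehicle-treated controls.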
The nature of assay [6]: NCI Yeast Anticancer Drug Screen. Data for the mlh1 rad18 strain (AID 175). The conditions noted are these: S. cerevisiae mlh1 rad18 strain growth inhibition, hits give high values. The procedure, abridged: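 Yeast w/ defined DNA-repair lesions; compound exposure; growth vs vehicle controls → % inhibition.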
Setting [7] is: at 5.0 µM (retest, dose inferred, filed as 0.5).
Setting [8] is: at 50.0 µM (retest, dose inferred, filed as 5.0).

Take `CCN1C2=NC(=O)N(C)C(=O)C2(Cl)C(C(SC)S(=O)(=O)c2ccc(C)cc2)c2ccccc21` (stereo not given): the growth inhibition is 22% in assay [1] (setting [7]); 22% in assay [1] (setting [8]); 88.1% (active) in assay [1] (at 50.0 µM); 7% in assay [2] (setting [7]); 7% in assay [2] (setting [8]); 86.3% (active) in assay [2] (at 50.0 µM). Also, the growth inhibition in assay [3] (setting [7]) was 15%; in assay [3] (setting [8]), 15%; in assay [3] (at 50.0 µM), 81.7% (active); in assay [4] (setting [7]) it was 18%; in assay [4] (setting [8]), 18%; in assay [4] (at 50.0 µM), 90% (active). Besides, the growth inhibition in assay [5] (setting [7]) was 1%; in assay [5] (setting [8]), 1%; in assay [5] (at 50.0 µM) it was 89.5% (active); in assay [6] (setting [7]) it was 2%; in assay [6] (setting [8]), 2%; in assay [6] (at 50.0 µM) it was 84.7% (active).
As for `CC(C(=O)c1ccc2cc(Br)c3ccccc3c2c1)N(C)C` (stereo not given), the growth inhibition in assay [1] (setting [7]) is -6%; in assay [1] (setting [8]), 99% (active); in assay [1] (at 50.0 µM), 99.4% (active); in assay [2] (setting [7]), 1%; in assay [2] (setting [8]) it was 99% (active); in assay [2] (at 50.0 µM) it was 98.5% (active). Further, the growth inhibition in assay [3] (setting [7]) is -14%; in assay [3] (setting [8]), 100% (active); in assay [3] (at 50.0 µM) it was 99.2% (active); in assay [4] (setting [7]), -5%; in assay [4] (setting [8]), 99% (active); in assay [4] (at 50.0 µM), 99.5% (active). Further, the growth inhibition is 25% in assay [5] (setting [7]); 99% (active) in assay [5] (setting [8]); 99.4% (active) in assay [5] (at 50.0 µM); 5% in assay [6] (setting [7]); 99% (active) in assay [6] (setting [8]); 99.3% (active) in assay [6] (at 50.0 µM).
As to `NCC(CS)C(=O)NC(CS)C(=O)NC(CS)C(=O)NCCNc1ccc(NCCNC(=O)C(CS)NC(=O)C(CS)NC(=O)C(CN)CS)c2c1C(=O)c1c(O)ccc(O)c1C2=O` (stereo not given), the growth inhibition in assay [1] (setting [7]) is 80% (active); in assay [1] (setting [8]), 78% (active); in assay [1] (at 50.0 µM) it was 61.1%; in assay [2] (setting [7]), 34%; in assay [2] (setting [8]), 85% (active); in assay [2] (at 50.0 µM) it was 70.8% (active). In addition, the growth inhibition is 36% in assay [3] (setting [7]); 82% (active) in assay [3] (setting [8]); 72% (active) in assay [3] (at 50.0 µM); 23% in assay [4] (setting [7]); 84% (active) in assay [4] (setting [8]); 65.7% in assay [4] (at 50.0 µM). Moreover, the growth inhibition in assay [5] (setting [7]) was 36%; in assay [5] (setting [8]) it was 58%; in assay [5] (at 50.0 µM), 65%; in assay [6] (setting [7]) it was 40%; in assay [6] (setting [8]), 75% (active); in assay [6] (at 50.0 µM), 53.9%.
On to `Cc1cc2c(c3c1C(=O)CC3)C(C)(C)CC2(C)C`, for which the growth inhibition in assay [1] (setting [7]) is 1%; in assay [1] (setting [8]), 77% (active); in assay [1] (at 50.0 µM), 2.9%; in assay [2] (setting [7]) it was -1%; in assay [2] (setting [8]), 76% (active); in assay [2] (at 50.0 µM), 9.15%. The growth inhibition in assay [3] (setting [7]) was 1%; in assay [3] (setting [8]), 70% (active); in assay [3] (at 50.0 µM), 1.65%; in assay [4] (setting [7]), -2%; in assay [4] (setting [8]) it was 78% (active); in assay [4] (at 50.0 µM), -4.5%. Moreover, the growth inhibition in assay [5] (setting [7]) is 25%; in assay [5] (setting [8]) it was 92% (active); in assay [5] (at 50.0 µM) it was 70.2% (active); in assay [6] (setting [7]) it was -3%; in assay [6] (setting [8]) it was 64%; in assay [6] (at 50.0 µM), 6.05%.
Turning to `CC(c1ccc2cccc(F)c2c1)c1ccccc1C(=O)O` (stereo not given), the growth inhibition in assay [1] (setting [7]) is 3%; in assay [1] (setting [8]) it was 99% (active); in assay [1] (at 50.0 µM), 99% (active); in assay [2] (setting [7]), 6%; in assay [2] (setting [8]) it was 98% (active); in assay [2] (at 50.0 µM) it was 96% (active). Moreover, the growth inhibition in assay [3] (setting [7]) was -1%; in assay [3] (setting [8]) it was 96% (active); in assay [3] (at 50.0 µM), 98.2% (active); in assay [4] (setting [7]) it was 1%; in assay [4] (setting [8]), 98% (active); in assay [4] (at 50.0 µM) it was 97.5% (active). Further, the growth inhibition in assay [5] (setting [7]) is 0%; in assay [5] (setting [8]) it was 97% (active); in assay [5] (at 50.0 µM), 93.9% (active); in assay [6] (setting [7]) it was 5%; in assay [6] (setting [8]), 99% (active); in assay [6] (at 50.0 µM), 98.2% (active).
`CCOC(=O)Cc1[nH]c(C(=O)c2ccccc2)cc1C(=O)c1ccccc1`: the growth inhibition in assay [1] (setting [7]) was 20%; in assay [1] (setting [8]), 87% (active); in assay [1] (at 50.0 µM) it was -44.6%; in assay [2] (setting [7]), 11%; in assay [2] (setting [8]) it was 81% (active); in assay [2] (at 50.0 µM), -9.35%. Moreover, the growth inhibition was -1% in assay [3] (setting [7]); 88% (active) in assay [3] (setting [8]); -36.1% in assay [3] (at 50.0 µM); 7% in assay [4] (setting [7]); 97% (active) in assay [4] (setting [8]); 5% in assay [4] (at 50.0 µM). In addition, the growth inhibition is -2% in assay [5] (setting [7]); 97% (active) in assay [5] (setting [8]); -24.4% in assay [5] (at 50.0 µM); 17% in assay [6] (setting [7]); 89% (active) in assay [6] (setting [8]); -42.9% in assay [6] (at 50.0 µM).
Consider `OC(CN1CCCCC1)c1ccc2c(ccc3ccccc32)c1` (stereo not given), for which the growth inhibition in assay [1] (setting [7]) was 21%; in assay [1] (setting [8]) it was 54%; in assay [1] (at 50.0 µM) it was 83% (active); in assay [2] (setting [7]), 6%; in assay [2] (setting [8]) it was 46%; in assay [2] (at 50.0 µM) it was 50%. The growth inhibition was 35% in assay [3] (setting [7]); 75% (active) in assay [3] (setting [8]); 88.2% (active) in assay [3] (at 50.0 µM); 19% in assay [4] (setting [7]); 50% in assay [4] (setting [8]); 75% (active) in assay [4] (at 50.0 µM). Also, the growth inhibition is 25% in assay [5] (setting [7]); 69% in assay [5] (setting [8]); 91.8% (active) in assay [5] (at 50.0 µM); 22% in assay [6] (setting [7]); 61% in assay [6] (setting [8]); 87.5% (active) in assay [6] (at 50.0 µM).
For `Oc1ccc(N=Nc2cc(Cl)ccc2Cl)cc1`, the growth inhibition is 92% (active) in assay [1] (setting [7]); 95% (active) in assay [1] (setting [8]); 98.5% (active) in assay [1] (at 50.0 µM); 94% (active) in assay [2] (setting [7]); 96% (active) in assay [2] (setting [8]); 98.2% (active) in assay [2] (at 50.0 µM). The growth inhibition in assay [3] (setting [7]) was 95% (active); in assay [3] (setting [8]), 95% (active); in assay [3] (at 50.0 µM) it was 98.5% (active); in assay [4] (setting [7]), 94% (active); in assay [4] (setting [8]) it was 94% (active); in assay [4] (at 50.0 µM) it was 82.5% (active). Moreover, the growth inhibition was 93% (active) in assay [5] (setting [7]); 95% (active) in assay [5] (setting [8]); 98% (active) in assay [5] (at 50.0 µM); 94% (active) in assay [6] (setting [7]); 96% (active) in assay [6] (setting [8]); 97.7% (active) in assay [6] (at 50.0 µM).
Take `O=C1CCC(Cc2ccc(Cl)cc2Cl)C(=O)N1` (stereo not given): the growth inhibition in assay [1] (setting [7]) was -8%; in assay [1] (setting [8]), 3%; in assay [1] (at 50.0 µM), -7.6%; in assay [2] (setting [7]) it was -3%; in assay [2] (setting [8]) it was -6%; in assay [2] (at 50.0 µM), 6.15%. The growth inhibition in assay [3] (setting [7]) was 45%; in assay [3] (setting [8]) it was 95% (active); in assay [3] (at 50.0 µM), 92.8% (active); in assay [4] (setting [7]) it was -4%; in assay [4] (setting [8]), -2%; in assay [4] (at 50.0 µM), -68.7%. For the same compound, the growth inhibition is -4% in assay [5] (setting [7]); 0% in assay [5] (setting [8]); -47.7% in assay [5] (at 50.0 µM); -5% in assay [6] (setting [7]); 3% in assay [6] (setting [8]); -7% in assay [6] (at 50.0 µM).
In the case of `CCC/C(=N\O)S(=O)(=O)c1ccc(NN=O)nc1`, the growth inhibition in assay [1] (setting [7]) was -18%; in assay [1] (setting [8]), -11%; in assay [1] (at 50.0 µM) it was -22.1%; in assay [2] (setting [7]) it was -20%; in assay [2] (setting [8]), 1%; in assay [2] (at 50.0 µM), -26.8%. For the same compound, the growth inhibition is 3% in assay [3] (setting [7]); -11% in assay [3] (setting [8]); -36.1% in assay [3] (at 50.0 µM); -31% in assay [4] (setting [7]); -13% in assay [4] (setting [8]); 34.5% in assay [4] (at 50.0 µM). The growth inhibition in assay [5] (setting [7]) is -33%; in assay [5] (setting [8]) it was -18%; in assay [5] (at 50.0 µM), -4.4%; in assay [6] (setting [7]), -33%; in assay [6] (setting [8]), -21%; in assay [6] (at 50.0 µM), -28%.
